How the values were obtained:
Details in all cases: concentration: 1 μM,replicates: in singlicate; n = 1
[1] = system: MAPKAPK5
[2] = system: MARK1
[3] = system: MARK2
[4] = system: MARK3
[5] = system: MARK4
[6] = system: MAST1
[7] = system: T1, MEK1
T1 construct: gene MAP2K1

[8] = system: T2, MEK2
T2 construct: gene MAP2K2

[9] = system: T3, MEK3
T3 construct: gene MAP2K3

[10] = system: T4, MEK4
T4 construct: gene MAP2K4

[11] = system: T5, MEK5
T5 construct: gene MAP2K5

[12] = system: T6, MEK6
T6 construct: gene MAP2K6

[13] = system: MELK
[14] = system: MERTK
[15] = system: MET
[16] = system: T7, MINK
T7 construct: gene MINK1

[17] = system: MKK7
[18] = system: MKNK1
[19] = system: MKNK2
[20] = system: T8, MLCK
T8 construct: gene MYLK3
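Note: KINOMEscan kinase panel screen.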

SMILES	%Inh [1] [%]	%Inh [2] [%]	%Inh [3] [%]	%Inh [4] [%]	%Inh [5] [%]	%Inh [6] [%]	%Inh [7] [%]	%Inh [8] [%]	%Inh [9] [%]	%Inh [10] [%]	%Inh [11] [%]	%Inh [12] [%]	%Inh [13] [%]	%Inh [14] [%]	%Inh [15] [%]	%Inh [16] [%]	%Inh [17] [%]	%Inh [18] [%]	%Inh [19] [%]	%Inh [20] [%]
CN(c1ccccc1CNc1nc(Nc2ccc3c(c2)CC(=O)N3)ncc1C(F)(F)F)S(C)(=O)=O	0	53	37	80	67	0	1	0	93.1	84	17	93.9	94.3	97.3	86	48	0	0	0	43
OCCn1cc(-c2cnc3nnn(Cc4ccc5ncccc5c4)c3n2)cn1	0	0	0	0	0	0	0	0	0	0	0	0	32	0	79	0	0	0	0	13
Cl.Cl.NC[C@H](CC1CCCCC1)NC(=O)c1ccc(-c2ccnc3[nH]ccc23)s1 [GSK1581428]	0	26	58	74	24	0	0	17	93.8	54	52	27	96.4	68	16	67	0	66	97.6	74
COC(=O)c1cccc(NC(=O)NC2CCN(c3ccnc(NCc4ccc(F)cc4)n3)CC2)c1 [GSK1379860]	0	0	0	0	0	0	0	0	0	0	8	0	0	0	0	0	45	0	9	0
CS(=O)(=O)Nc1ccc(-c2ccnc3[nH]ccc23)cc1 [GSK993273]	0	0	0	0	6	0	60	71	43	67	67	16	51	56	2	23	0	72	95.9	15
COc1cc2ncn(-c3cc(OCC4CCCCC4)c(C(N)=O)s3)c2cc1OC [GSK204559]	0	14	1	0	26	0	0	0	9	13	99.6	0	13	33	17	31	0	33	10	3
Cc1ccc2c(-c3ccnc(Nc4ccc(C(F)(F)F)cc4)n3)cnn2n1 [GW819776]	0	17	0	0	32	41	32	40	90.7	63	33	13	0	26	5	18	0	0	0	0
COC(=O)Nc1nc2cc(Oc3ccc(NC(=O)Nc4cc(C(F)(F)F)ccc4Cl)cc3)ccc2[nH]1.Cl [GW697465]	0	0	0	0	0	14	25	0	0	4	78	0	0	96.3	84	0	0	51	92.8	0
Nc1nccc(-c2ccc3c(N)n[nH]c3c2)n1 [GSK1034945]	0	0	0	0	7	0	0	0	0	8	38	0	24	16	0	47	0	11	86	96.1
